Test systems include PDGFRA; PDGFRB; PDPK1; PFTAIRE2; PHKG1; PHKG2; PIK3C2B; PIK3C2G; PIK3CA; PIK3CB; PIK3CD; PIK3CG; PIKFYVE; PIM1; PIM2; PIM3.
What all share (details): concentration: 1 μM, replicates: in singlicate; n = 1
The subject of a further test is T1, PCTK2.
T1 construct: gene CDK17

The test system of the next test is T2, PCTK3.
T2 construct: gene CDK18

A further test deals with T3, PFTK1.
T3 construct: gene CDK14

Another test concerns T4, PIK4CB.
T4 construct: gene PI4KB

Structures are written as SMILES.
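Note: KINOMEscan kinase panel screen.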

Take `CC(=O)Nc1nc2cnc(Nc3cc(NC(=O)c4cccc(C5(C#N)CC5)c4Cl)ccc3C)nc2s1`: the “%Inh” value in the test on PCTK2 worked out at 9%; in the test with PCTK3, 0%; in the test on PDGFRA it was 97.7%; in the test with PDGFRB, 100%; in the test on PDPK1 it was 1%; in the test with PFTAIRE2, 23%. The “%Inh” value in the test on PFTK1 was 0%; with PHKG1 it was 12%; in the test with PHKG2 it was 17%; in the test with PIK3C2B, 0%; in the test on PIK3C2G, 27%; in the test on PIK3CA, 0%. The “%Inh” value in the test on PIK3CB is reported as 12%; in the test with PIK3CD, 14%; in the test on PIK3CG it was 0%; with PIK4CB, 0%; with PIKFYVE, 0%; in the test with PIM1, 2%. The results for the “%Inh” value with PIM2 and in the test on PIM3 were 4% and 0%, respectively.

For `Cn1cc(-c2ccc3c(c2)CCN3C(=O)Cc2cccc(Cl)c2)c2c(N)ncnc21` [GSK2606590], the “%Inh” value is 0% with PCTK2; 7% with PCTK3; 84% with PDGFRA; 100% in the test with PDGFRB; 40% in the test on PDPK1; 18% in the test with PFTAIRE2. The “%Inh” value with PFTK1 is given as 32%; with PHKG1 it was 17%; with PHKG2 it was 0%; in the test on PIK3C2B, 89%; in the test on PIK3C2G, 0%; in the test with PIK3CA, 0%. The “%Inh” value with PIK3CB was 15%; in the test on PIK3CD, 0%; with PIK3CG, 39%; in the test with PIK4CB, 0%; in the test with PIKFYVE it was 0%; with PIM1 it was 31%. For the same molecule, the “%Inh” value is given as 0% in the test on PIM2 and 8% in the test with PIM3.

With `Nc1ncnc2c1nc(-c1ccccc1)n2-c1ccccc1` [SKF-97293], the “%Inh” value is reported as 0% in the test with PCTK2; 0% with PCTK3; 36% with PDGFRA; 0% in the test with PDGFRB; 2% with PDPK1; 6% in the test with PFTAIRE2. The “%Inh” value with PFTK1 amounted to 25%; with PHKG1, 17%; in the test on PHKG2, 0%; in the test on PIK3C2B, 4%; in the test with PIK3C2G, 6%; with PIK3CA, 16%. Moreover, the “%Inh” value in the test on PIK3CB is listed as 27%; with PIK3CD, 17%; in the test on PIK3CG, 13%; in the test with PIK4CB, 29%; in the test with PIKFYVE it was 20%; in the test with PIM1, 39%. For the same molecule, the entries for the “%Inh” value in the test on PIM2 and in the test on PIM3 were 0% and 24%, respectively.

For `C[C@@H]1CC[C@@H](C(=O)Nc2ccccc2)CN1c1cc(-c2ccc3c(N)n[nH]c3c2)nc(N)n1` [GSK2286062], the “%Inh” value in the test on PCTK2 is 13%; in the test on PCTK3, 10%; with PDGFRA it was 0%; in the test on PDGFRB, 23%; in the test on PDPK1, 64%; in the test on PFTAIRE2 it was 7%. Also, the “%Inh” value came out at 29% with PFTK1; 0% in the test on PHKG1; 21% in the test with PHKG2; 0% in the test with PIK3C2B; 0% in the test with PIK3C2G; 0% with PIK3CA. Besides, the “%Inh” value was found to be 0% in the test on PIK3CB; 0% in the test on PIK3CD; 2% in the test on PIK3CG; 0% in the test on PIK4CB; 0% in the test on PIKFYVE; 31% with PIM1. In addition, the “%Inh” value with PIM2 is recorded as 0%; in the test on PIM3, 4%.

As for `COc1ccc(CNC(=O)NC2CCN(c3ccnc(Nc4ccc(F)cc4)n3)CC2)cc1` [GSK1379788], the “%Inh” value in the test on PCTK2 worked out at 0%; in the test with PCTK3, 0%; in the test with PDGFRA, 0%; in the test on PDGFRB, 35%; in the test on PDPK1 it was 0%; in the test with PFTAIRE2, 0%. For the same molecule, the “%Inh” value with PFTK1 turned out to be 13%; in the test with PHKG1 it was 0%; in the test with PHKG2 it was 0%; in the test on PIK3C2B, 0%; in the test on PIK3C2G, 0%; in the test with PIK3CA, 0%. Also, the “%Inh” value in the test on PIK3CB came out at 0%; in the test on PIK3CD, 0%; in the test on PIK3CG, 0%; in the test on PIK4CB, 0%; with PIKFYVE, 6%; in the test on PIM1, 0%. Also, the “%Inh” value with PIM2 and in the test with PIM3 was 0% in each case.

For the molecule `COc1ccc(Nc2nccc(N3CCC(NC(=O)Nc4cccc(OC)c4)C3)n2)cc1` (stereo not drawn) [GSK1379742], the “%Inh” value with PCTK2 turned out to be 0%; with PCTK3 it was 21%; in the test with PDGFRA, 0%; with PDGFRB, 23%; with PDPK1, 15%; with PFTAIRE2, 10%. The “%Inh” value in the test with PFTK1 is on record as 2%; in the test with PHKG1, 17%; in the test with PHKG2, 0%; in the test on PIK3C2B it was 13%; in the test with PIK3C2G, 0%; in the test with PIK3CA, 0%. Further, the “%Inh” value was 0% in the test with PIK3CB; 0% with PIK3CD; 0% in the test on PIK3CG; 1% in the test with PIK4CB; 0% with PIKFYVE; 0% in the test with PIM1. Also, the figures for the “%Inh” value in the test with PIM2 and in the test on PIM3 were 0% and 3%, respectively.

As for `COc1cccc(NC(=O)NC2CCN(c3ccnc(Nc4cc(OC)c(OC)c(OC)c4)n3)C2)c1` (stereo not drawn) [GSK1379763], the “%Inh” value in the test with PCTK2 was 25%; with PCTK3, 21%; in the test with PDGFRA, 28%; in the test on PDGFRB, 83%; with PDPK1 it was 0%; with PFTAIRE2, 9%. For the same molecule, the “%Inh” value with PFTK1 was determined as 5%; in the test with PHKG1, 0%; in the test on PHKG2, 0%; with PIK3C2B, 0%; in the test on PIK3C2G, 0%; in the test on PIK3CA, 0%. Moreover, the “%Inh” value was 0% with PIK3CB; 51% with PIK3CD; 8% with PIK3CG; 78% in the test on PIK4CB; 0% with PIKFYVE; 0% with PIM1. The “%Inh” value with PIM2 and with PIM3 was 0% each time.

For the molecule `Fc1ccc(-c2ncn(C3CCNCC3)c2-c2ccnc(Oc3ccc(-c4ccccc4)cc3)n2)cc1` [SB-245391], the “%Inh” value is recorded as 1% in the test with PCTK2; 2% in the test with PCTK3; 23% with PDGFRA; 12% in the test with PDGFRB; 21% with PDPK1; 13% in the test with PFTAIRE2. Moreover, the “%Inh” value in the test on PFTK1 was determined as 9%; in the test with PHKG1, 0%; in the test on PHKG2 it was 0%; with PIK3C2B it was 27%; with PIK3C2G, 39%; in the test on PIK3CA, 40%. Also, the “%Inh” value was determined as 40% in the test with PIK3CB; 73% with PIK3CD; 39% in the test with PIK3CG; 31% with PIK4CB; 15% in the test with PIKFYVE; 23% with PIM1. For the same molecule, the “%Inh” value in the test with PIM2 was 4%; in the test on PIM3, 16%.

As for `c1ccc(Oc2ccc(Nc3ccnc4cc(-c5ccc(CNCCN6CCOCC6)o5)ccc34)cc2)nc1` [GW567145], the “%Inh” value with PCTK2 came out at 0%; in the test with PCTK3, 2%; in the test on PDGFRA, 65%; in the test with PDGFRB it was 89%; in the test with PDPK1, 0%; with PFTAIRE2 it was 6%. Besides, the “%Inh” value is recorded as 11% in the test with PFTK1; 3% in the test with PHKG1; 0% with PHKG2; 0% in the test on PIK3C2B; 0% in the test on PIK3C2G; 0% with PIK3CA. Further, the “%Inh” value in the test with PIK3CB amounted to 0%; in the test with PIK3CD it was 0%; with PIK3CG, 0%; in the test with PIK4CB it was 0%; in the test on PIKFYVE, 50%; with PIM1 it was 0%. Moreover, the “%Inh” value in the test on PIM2 and in the test on PIM3 was 0% throughout.

For the origin of these results see article PMC5540273 (PLoS ONE, 2017).
